TNAP act DEA – human TNAP enzyme activators, primary screen, biochemical, luminescent, intermediate phosphate acceptor level. Alkaline phosphatase, tissue-nonspecific isozyme (Homo sapiens), P05186. purified TNAP, CDP-star luminescence, 100 mM DEA, 30 min; active compounds read high; scale: 0 levamisole-inhibited, 1 vehicle-only enzyme. activation factor at 20 µM. 64,000 tested, under 10 active. AID 813, 2007;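 active = activation factor of at least 2 at 20 µM, relative to controls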
Her2 expr inh – inhibitors of Her2 protein expression, primary screen, SKBR-3 cells, AlphaScreen, 66K library | Receptor tyrosine-protein kinase erbB-2 (Homo sapiens), P04626 | SKBR-3 HER2 protein level, 18-24 h; active compounds read low | HER2 level % of control, % at 10 µM | 0.69% of 65,000 active;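 active = HER2 level under 5% of the carrier-only control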;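 note: lower value means stronger loss of Her2 protein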
BAP1 block – inhibitors of BAP1 deubiquitinase, primary screen, biochemical, Ub-AMC fluorescence, kinetic; Ubiquitin carboxyl-terminal hydrolase BAP1 (Homo sapiens), Q92560; recombinant BAP1, Ub-AMC hydrolysis fluorescence kinetic; active compounds read low; calls only at 20 µM; 0.48% of 72,000 active;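 active = activity remaining at or below 50% of control, provided the compound also passes the data quality filters; inactive = the rest, including low values that fail the filters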
Target sequence (Q92560 whole entry, looked up): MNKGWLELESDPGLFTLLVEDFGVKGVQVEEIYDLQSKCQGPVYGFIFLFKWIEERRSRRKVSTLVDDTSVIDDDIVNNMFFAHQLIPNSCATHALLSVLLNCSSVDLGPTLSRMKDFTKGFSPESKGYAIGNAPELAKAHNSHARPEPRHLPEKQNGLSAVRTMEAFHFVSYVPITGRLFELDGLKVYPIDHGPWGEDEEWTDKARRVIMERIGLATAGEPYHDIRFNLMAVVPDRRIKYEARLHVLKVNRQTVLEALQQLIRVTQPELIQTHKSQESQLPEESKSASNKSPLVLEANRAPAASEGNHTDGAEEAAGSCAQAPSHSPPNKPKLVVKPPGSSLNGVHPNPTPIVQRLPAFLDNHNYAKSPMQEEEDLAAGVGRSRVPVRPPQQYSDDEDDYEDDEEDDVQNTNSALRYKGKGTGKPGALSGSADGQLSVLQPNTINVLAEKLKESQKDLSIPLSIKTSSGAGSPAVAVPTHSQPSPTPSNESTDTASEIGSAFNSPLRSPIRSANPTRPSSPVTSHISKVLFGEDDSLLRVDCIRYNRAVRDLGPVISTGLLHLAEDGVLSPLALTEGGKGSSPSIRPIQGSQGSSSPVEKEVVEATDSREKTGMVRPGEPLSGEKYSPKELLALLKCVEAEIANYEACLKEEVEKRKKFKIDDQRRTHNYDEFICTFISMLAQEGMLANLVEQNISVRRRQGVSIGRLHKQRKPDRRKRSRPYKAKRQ
SK-BR-3 tox 24h – SK-BR-3 proliferation inhibitors, primary screen, cell-based, human, 24 h. AID 847, 2007. 0.47% of 41,000 active. SK-BR-3 viability, CellTiter-Glo ATP luminescence; active compounds read low. viability, % at 10 µM;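 active = viability at or below the median of all test compounds minus 3 SD, in both replicates if run twice, cut at about 45% in these data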
E coli RNAP – E. coli RNAP inhibitors, biochemical. AID 559, 2006. 0.2% of 62,000 active. inhibition, %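 (tested at 10 µM)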. E. coli RNA polymerase, fluorescence transcription assay. DNA-directed RNA polymerase subunit beta (Escherichia coli (strain K12)), P0A8V2; in the data active = inhibition above about 20%
BAP1 inh conf – BAP1 deubiquitinase inhibitors, hit retest, confirmation, orthogonal assay, biochemical, Ub-ethyl ester substrate, HPLC readout; purified BAP1, Ub-ethyl ester hydrolysis; active compounds read low; % of control activity, % at 20 µM; AID 753, 2007; shares compounds with BAP1 block; 8% of 310 active;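 active = percent of control activity at or below 60%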
Large screens that a line does not name were inactive (follow-up assays come after a bar, where shown). An excerpt weighted towards active compounds, which were near 1.4% of everything screened.

c1coc(C2Nc3cccc4cccc(c34)N2)c1	E coli RNAP 21 (not shown: BAP1 block)
Cc1c(-c2ccco2)[n+](=O)c2c(n1[O-])CCCCC2	none (no result: BAP1 block)
CCn1c2ccccc2c2cc(C3C(C#N)=C(N)Oc4n[nH]c(COC)c43)ccc21 (configuration not stated)	Her2 expr inh -24, SK-BR-3 tox 24h inconclusive
CCOc1cccc(C(=O)Nc2ccc(NC(=O)c3ccc(C(C)(C)C)cc3)cc2)c1	none (no result: TNAP act DEA, Her2 expr inh, SK-BR-3 tox 24h, E coli RNAP)
C=Cc1c(C)c2cc3[nH]c(cc4nc(cc5nc(cc1[nH]2)C(C)=C5CCC(=O)O)C(CCC(=O)O)=C4C)c(C)c3C=C	BAP1 block active (no result: TNAP act DEA, Her2 expr inh, SK-BR-3 tox 24h, E coli RNAP)
Cc1onc(-c2ccccc2)c1C(=O)Nc1sc2c(c1C#N)CCC2	SK-BR-3 tox 24h 44 (no result: BAP1 block)
CCOc1ccccc1-n1c(SCC(=O)Nc2ccc(CC)cc2)nc2n[nH]c(C)c2c1=N	SK-BR-3 tox 24h 30 (not shown: TNAP act DEA, BAP1 block, E coli RNAP)
CC(=O)Nc1sc2c(c1C#N)CCCCC2	E coli RNAP 22
COc1ccc(-c2cn3c(C)c(C(=O)N4CCc5ccccc5C4)sc3n2)cc1	BAP1 block active (no result: SK-BR-3 tox 24h)
CCC1C2CN(C(C)=O)CC=C2C(C#N)=C(N)C1(C#N)C#N (configuration not stated)	none (no result: SK-BR-3 tox 24h)
CC(=O)c1cc2cc(O)ccc2o1	none (not shown: BAP1 block)
CC(=O)c1sc2nc(-c3cccs3)cc(C(F)(F)F)c2c1N	Her2 expr inh -2.8
O=C1CC(Sc2nnc(-c3ccccc3O)o2)C(=O)N1c1ccccc1 (configuration not stated)	Her2 expr inh -13 (no result: SK-BR-3 tox 24h)
Cc1cc(N)n(-c2ccccc2)n1	none (no result: BAP1 block)
Cc1ccc(CNC(=O)c2cn(C3CCCCC3)c(=O)c3c2c2ccccc2n3C)o1	none (no result: SK-BR-3 tox 24h)
Cc1ccc2nc(-c3ccc(NC(=O)C(C)(C)C)cc3)sc2c1	none (no result: TNAP act DEA, Her2 expr inh, SK-BR-3 tox 24h, E coli RNAP)
COC(=O)c1sc(NC(=O)c2ccco2)nc1C	none (no result: SK-BR-3 tox 24h)
CCN(CC)c1ccc2cc(-c3nnc(Nc4ccccc4)s3)c(=O)oc2c1	none (no result: TNAP act DEA, Her2 expr inh, SK-BR-3 tox 24h, E coli RNAP)
O=C(CSc1oc(-c2ccc(F)cc2)nc1S(=O)(=O)c1ccccc1)NCC1CCCO1 (configuration not stated)	none (no result: BAP1 block)
Cc1sc2nc(CN3CCOCC3)nc(N3CCC(C(N)=O)CC3)c2c1C	none (no result: SK-BR-3 tox 24h) | BAP1 inh conf inactive
COC(=O)CC1=C(C(=O)OC)C(c2ccc3c(c2Cl)OCO3)C(C#N)=C(N)O1 (configuration not stated)	Her2 expr inh -22
CCOC(=O)CNC(=O)CSc1ncnc2c1cnn2Cc1ccccc1	Her2 expr inh -18
Cc1c(NS(=O)(=O)c2ccccc2)cc(Cl)c(O)c1C	E coli RNAP 26
O=C(O)c1ccccc1C1=Nc2ccc(O)cc2Oc2cc(O)ccc21	Her2 expr inh -53
O=S(=O)(c1ccc2c(c1)oc1ccccc12)N1CCOCC1	BAP1 block active | BAP1 inh conf inactive
CC(=O)c1cc2c(O)c(O)ccc2o1	E coli RNAP 21
CC(=O)C1=C(C)Nc2cc(C(F)(F)F)ccc2S1	E coli RNAP 62
O=C1C2C3c4ccccc4C(c4ccccc43)C2C(=O)N1c1ccc(S(=O)(=O)Nc2nccs2)cc1 (configuration not stated)	none (no result: TNAP act DEA, Her2 expr inh, SK-BR-3 tox 24h, E coli RNAP)
CCn1c2ccccc2c2cc(N)ccc21	none
CCC(C)NC(=O)c1nn2c(c1Cl)NC(c1ccc(C)cc1)CC2C(F)(F)F (configuration not stated)	none (no result: TNAP act DEA, Her2 expr inh, SK-BR-3 tox 24h, E coli RNAP)
O=c1c2ccccc2c2ccccc2c(=O)n1Cc1ccco1	none
CCn1c(C)cc(=S)c2ccccc21	Her2 expr inh -19
CCOc1ccc(CNc2ccc3c(c2)ncn3C)cc1	Her2 expr inh -17
Cc1c(-c2cccs2)[n+](=O)c2c(n1[O-])CCCC2	Her2 expr inh -31
Cc1ccc(-c2nn3c(C)nnc3s2)cc1NC(=O)c1ccc(-c2cccc(Cl)c2)o1	SK-BR-3 tox 24h 33 (not shown: BAP1 block)
O=C1c2ccccc2CC1Sc1nnc(-c2ccccn2)o1 (configuration not stated)	none
c1ccc(C2CCCSC2)cc1 (configuration not stated)	none (no result: TNAP act DEA, Her2 expr inh, SK-BR-3 tox 24h, E coli RNAP)
COc1ccc(-c2nc3cc(N=CC=Cc4cccc(Br)c4)ccc3o2)cc1	none (no result: TNAP act DEA, Her2 expr inh, SK-BR-3 tox 24h, E coli RNAP)
O=[N+]([O-])c1ccccc1C=Nc1ccc2c(c1)OCCO2	none (no result: TNAP act DEA, Her2 expr inh, SK-BR-3 tox 24h, E coli RNAP)
COc1cc(Cn2c(-c3nonc3N)nc3ccccc32)ccc1C	SK-BR-3 tox 24h 35
Cc1nc(NC(=O)c2ccco2)sc1C(=O)Nc1ccc(Br)cc1	Her2 expr inh -3.0 (no result: SK-BR-3 tox 24h)
N=c1c2c(-c3ccccc3)c(-c3ccccc3)n(Cc3ccco3)c2ncn1Cc1ccco1	Her2 expr inh 4.4 (no result: SK-BR-3 tox 24h)
O=C(Nc1cccc(C(F)(F)F)c1)c1ccc2ccccc2c1	none (no result: TNAP act DEA, Her2 expr inh, SK-BR-3 tox 24h, E coli RNAP)
COc1ccccc1-n1c(SCC(=O)NC(C)(C)C)nc(O)cc1=O	Her2 expr inh -39 (no result: E coli RNAP)
CC(NC(=O)c1cc2ccccc2o1)C(=O)O (configuration not stated)	E coli RNAP 44
O=C(CSC1=NCCS1)Nc1nc2c(s1)CCCC2	SK-BR-3 tox 24h 42
COC(=O)c1sc(S(=O)(=O)N2CCCCC2)c(C(=O)OC)c1C	none
CC(=O)N(c1ccc(N(C(C)=O)S(=O)(=O)c2cccs2)cc1)S(=O)(=O)c1cccs1	E coli RNAP 24
COc1ccc(N=c2oc3ccc([N+](=O)[O-])cc3cc2C(=O)NC(C)=O)cc1	none (no result: TNAP act DEA, Her2 expr inh, SK-BR-3 tox 24h, E coli RNAP)
O=C(Nc1nc2c(s1)CCCC2)C1COc2ccccc2O1 (configuration not stated)	none (no result: SK-BR-3 tox 24h)
COc1ccccc1NC(=O)CN1C(=O)c2ccccc2C1=O	none (no result: TNAP act DEA, Her2 expr inh, SK-BR-3 tox 24h, E coli RNAP)
O=C(NC1CCS(=O)(=O)C1)c1c(NC(=O)C2COc3ccccc3O2)sc2c1CCCC2 (configuration not stated)	E coli RNAP 32
COc1ccc([C@@H]2[C@H]3CN(C(C)=O)CC=C3C(C#N)=C(N)C2(C#N)C#N)c2ccccc12	Her2 expr inh -0.8
CCCCC1CCC(c2nc(-c3ccc(Br)cc3)no2)CC1 (configuration not stated)	none (no result: TNAP act DEA, Her2 expr inh, SK-BR-3 tox 24h, E coli RNAP)
CCCCC(=O)Nc1cc(N(C)C)nc2ccccc12	none (not shown: BAP1 block)
COC(=O)c1sc2nc(CN3CCOCC3)nc(N3CCOCC3)c2c1C	none
O=C(NCCOC(=O)c1ccncc1)c1ccccc1	none
COc1cc2ccccc2cc1C(=O)Nc1nnc(C23CC4CC(CC(C4)C2)C3)s1	none (no result: TNAP act DEA, Her2 expr inh, SK-BR-3 tox 24h, E coli RNAP)
Cc1cc(NC(=O)c2cn(C3CCCCC3)c(=O)c3c2c2ccccc2n3C)no1	BAP1 block active (no result: SK-BR-3 tox 24h) | BAP1 inh conf inactive
CC(O)c1nc2ccccc2n1Cc1ccc2ccccc2c1 (configuration not stated)	none (no result: TNAP act DEA, Her2 expr inh, SK-BR-3 tox 24h, E coli RNAP)
N=c1c2c(-c3ccccc3)c(-c3ccccc3)n(Cc3ccccc3)c2ncn1CCCn1ccnc1	Her2 expr inh 3.3
COC(=O)CC1=C(C(=O)OC)C(c2ccncc2)C(C#N)=C(N)O1 (configuration not stated)	none

Bioassay records (PubChem)
